# Source: PubChem BioAssay
# The source made the active and inactive calls.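 How the source made its calls: active means visually confirmed hit in the image check and inhibition above 20%; inconclusive means visually confirmed hit but inhibition not above 20%; inactive means no visual hit in the image check.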
# Assay: endothelial E-selectin expression blockers – imaging, HUVEC, immunofluorescence, MLSMR starter and 10KST1 sets, primary screen (AID 487);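 on inhibition: signal is fraction of cell area covered by stained E-selectin grains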;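 on nuclei count: 100% = median nuclei count of all wells on the same plate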
# Conditions: HUVEC TNFalpha-induced E-selectin immunofluorescence imaging, at 2 µM; inhibition: stronger effect = higher value; nuclei count: measured here: cell number, toxicity
SMILES,nuclei count [%],inhibition
CCCNC(=O)c1ccccc1NC(=O)CN(c1ccccc1OCC)S(C)(=O)=O,102,-142% (inactive)
CCS(=O)(=O)N1CCC(C(=O)NC2CCCCCCC2)CC1,128,-113% (inactive)
COc1ccc(C(=O)N2CCCc3ccccc32)cc1,110,4.7% (inactive)
CCOC(=O)c1cnn(-c2sc(C(=O)OCC)c(C)c2C(=O)OCC)c1N,115,-5.8% (inactive)
CCn1c(C(=O)N2CCCC(C(=O)NCCCc3ccccc3)C2)cc2sccc21 (configuration not stated),104,-19.4% (inactive)
CCC1CCCCN1CCCNC(=O)CC1Oc2ccc(C)cc2NC1=O (configuration not stated),107,-71% (inactive)
CC(C)OC(=O)CSc1nnc(-c2ccccn2)n1-c1ccccc1,99.6,-11.2% (inactive)
O=C(O)C1CC=CCC1C(=O)Nc1cc(Cl)ccc1Cl (configuration not stated),102,5.3% (inactive)
COC(=O)Nc1ccc(NC(C)=O)cc1,94.6,6.8% (inactive)
O=C(COC(=O)c1cncc(Br)c1)NCCC1=CCCCC1,116,-26.8% (inactive)
COc1cccc(-c2noc(C3CCCN(C(=O)Cc4ccccc4)C3)n2)c1 (configuration not stated),115,18.4% (inactive)
Cc1cc(NS(=O)(=O)c2ccc(NC(=O)Nc3ccc4c(c3)OCO4)cc2)no1,112,-96.1% (inactive)
CCOC(=O)N1CCC(N2C(=O)c3ccc(C(=O)NCc4ccco4)cc3C2=O)CC1,126,-40.8% (inactive)
COc1ccc(C2CC(=O)C3=C(C2)Nc2ccccc2N(C(=O)C2CC2)C3c2cccnc2)cc1OC (configuration not stated),98.6,0.8% (inactive)
OC(CNCC1COc2ccccc2O1)COCc1cccs1 (configuration not stated),131,-133% (inactive)
COC(=O)n1c(=S)oc2cc(Cl)ccc21,93,16.4% (inactive)
CCOC(=O)C1CCN(C(=O)CCCCn2c(=O)[nH]c3ccccc3c2=O)CC1,126,-54.8% (inactive)
CN(c1ccc(OCc2nnc(-c3ccccc3)o2)cc1)S(=O)(=O)c1ccccc1,82,21.6% (inactive)
Cc1ccccc1NC(=O)C1CCCN(S(=O)(=O)c2cnc[nH]2)C1 (configuration not stated),124,-26.7% (inactive)
COc1ccc(C(=O)NCC(=O)NC2=NCCS2)cc1,106,-43.6% (inactive)
O=C1N2c3ccccc3CCc3cccc(c32)C1(O)C(F)(F)F (configuration not stated),86.8,-28% (inactive)
Cn1c(=O)c2c(nc(CN3CCN(Cc4ccccc4)CC3)n2Cc2cccc(Cl)c2)n(C)c1=O,98,10.1% (inactive)
CN(C)c1ccc(CNCCC2(O)CCOC(C)(C)C2)cc1 (configuration not stated),114,-25% (inactive)
CC(C(N)=O)N1C(=O)C2C3C=CC(C3)C2C1=O (configuration not stated),121,-33.8% (inactive)
Nc1nc(-c2ccc(Br)s2)c(Br)s1,98,18.6% (inactive)
O=C(c1c(F)cccc1F)N(Cc1ccccn1)C1CCCC1,87.3,40.9% (inactive)
